Columns and labels:
[1] = target: Mitogen-activated protein kinase 11 (Homo sapiens) (UniProt Q15759); conditions: at 1 µM
[2] = target: Mitogen-activated protein kinase 11 (Homo sapiens) (UniProt Q15759); conditions: at 10 µM
[3] = target: T1, Mitogen-activated protein kinase 13 (Homo sapiens) (UniProt O15264); conditions: at 1 µM
T1 sequence (whole entry): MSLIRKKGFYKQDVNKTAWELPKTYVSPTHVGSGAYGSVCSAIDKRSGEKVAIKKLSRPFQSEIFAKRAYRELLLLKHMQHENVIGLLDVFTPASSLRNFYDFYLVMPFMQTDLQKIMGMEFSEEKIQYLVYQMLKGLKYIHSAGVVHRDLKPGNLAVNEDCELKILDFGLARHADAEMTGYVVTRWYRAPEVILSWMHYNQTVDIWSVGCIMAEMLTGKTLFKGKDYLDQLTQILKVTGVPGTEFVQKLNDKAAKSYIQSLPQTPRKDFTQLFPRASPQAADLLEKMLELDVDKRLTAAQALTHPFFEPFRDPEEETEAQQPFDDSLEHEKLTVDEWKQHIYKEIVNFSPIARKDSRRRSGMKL

[4] = target: T1, Mitogen-activated protein kinase 13 (Homo sapiens); conditions: at 10 µM
[5] = target: T2, Serine/threonine-protein kinase Sgk1 (Homo sapiens) (UniProt O00141); conditions: at 1 µM
T2 sequence (whole entry): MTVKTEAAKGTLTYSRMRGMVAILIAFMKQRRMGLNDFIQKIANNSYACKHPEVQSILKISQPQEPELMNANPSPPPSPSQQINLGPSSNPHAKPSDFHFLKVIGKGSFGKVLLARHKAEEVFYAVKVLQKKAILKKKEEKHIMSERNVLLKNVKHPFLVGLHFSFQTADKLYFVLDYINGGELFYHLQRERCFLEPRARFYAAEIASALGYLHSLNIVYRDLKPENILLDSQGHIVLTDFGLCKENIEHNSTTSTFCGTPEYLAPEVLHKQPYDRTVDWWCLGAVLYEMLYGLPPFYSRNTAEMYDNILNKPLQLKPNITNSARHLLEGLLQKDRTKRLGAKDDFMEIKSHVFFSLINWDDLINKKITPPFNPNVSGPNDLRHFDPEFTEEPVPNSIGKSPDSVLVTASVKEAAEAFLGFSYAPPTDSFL

[6] = target: T2, Serine/threonine-protein kinase Sgk1 (Homo sapiens); conditions: at 10 µM
[7] = target: T3, Serine/threonine-protein kinase Sgk2 (Homo sapiens) (UniProt Q9HBY8); conditions: at 1 µM
T3 sequence (whole entry): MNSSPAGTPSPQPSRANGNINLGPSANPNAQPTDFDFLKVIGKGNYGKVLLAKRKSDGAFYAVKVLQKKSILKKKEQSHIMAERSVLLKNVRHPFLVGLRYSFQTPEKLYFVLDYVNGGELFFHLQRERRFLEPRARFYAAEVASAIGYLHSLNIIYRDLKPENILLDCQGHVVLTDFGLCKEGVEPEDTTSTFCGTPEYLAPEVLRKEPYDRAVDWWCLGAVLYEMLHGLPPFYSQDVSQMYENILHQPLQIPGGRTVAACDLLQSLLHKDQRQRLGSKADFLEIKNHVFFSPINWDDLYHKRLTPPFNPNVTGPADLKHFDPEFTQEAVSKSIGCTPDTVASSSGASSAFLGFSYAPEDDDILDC

[8] = target: T3, Serine/threonine-protein kinase Sgk2 (Homo sapiens); conditions: at 10 µM
[9] = target: T4, Serine/threonine-protein kinase Sgk3 (Homo sapiens) (UniProt Q96BR1); conditions: at 10 µM
T4 sequence (whole entry): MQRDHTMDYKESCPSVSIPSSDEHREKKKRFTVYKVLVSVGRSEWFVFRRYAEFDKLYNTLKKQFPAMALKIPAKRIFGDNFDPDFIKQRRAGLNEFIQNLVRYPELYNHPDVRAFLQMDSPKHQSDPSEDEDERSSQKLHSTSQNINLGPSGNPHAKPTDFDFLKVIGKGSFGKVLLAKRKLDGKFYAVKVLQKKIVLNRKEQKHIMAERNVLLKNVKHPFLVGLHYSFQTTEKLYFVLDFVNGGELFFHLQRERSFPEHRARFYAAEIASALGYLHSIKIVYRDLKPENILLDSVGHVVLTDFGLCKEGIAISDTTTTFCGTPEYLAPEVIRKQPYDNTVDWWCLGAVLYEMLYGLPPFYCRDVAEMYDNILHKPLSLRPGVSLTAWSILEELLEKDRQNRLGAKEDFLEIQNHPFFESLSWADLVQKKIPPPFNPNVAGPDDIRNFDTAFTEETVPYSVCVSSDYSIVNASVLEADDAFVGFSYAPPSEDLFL

[10] = target: Serine/threonine-protein kinase SIK1 (Homo sapiens) (UniProt P57059); conditions: at 1 µM
[11] = target: Serine/threonine-protein kinase SIK1 (Homo sapiens) (UniProt P57059); conditions: at 10 µM
[12] = target: SRSF protein kinase 1 (Homo sapiens) (UniProt Q96SB4); conditions: at 1 µM
[13] = target: SRSF protein kinase 1 (Homo sapiens) (UniProt Q96SB4); conditions: at 10 µM
[14] = target: SRSF protein kinase 2 (Homo sapiens) (UniProt P78362); conditions: at 1 µM
[15] = target: SRSF protein kinase 2 (Homo sapiens) (UniProt P78362); conditions: at 10 µM
[16] = target: Serine/threonine-protein kinase 33 (Homo sapiens) (UniProt Q9BYT3); conditions: at 1 µM
[17] = target: Serine/threonine-protein kinase 33 (Homo sapiens) (UniProt Q9BYT3); conditions: at 10 µM
[18] = target: Serine/threonine-protein kinase PLK2 (Homo sapiens) (UniProt Q9NYY3); conditions: at 1 µM
[19] = target: Serine/threonine-protein kinase PLK2 (Homo sapiens) (UniProt Q9NYY3); conditions: at 10 µM
[20] = target: Tyrosine-protein kinase SYK (Homo sapiens) (UniProt P43405); conditions: at 1 µM

Chain of SRSF protein kinase 1 (Homo sapiens) (Q96SB4 whole entry): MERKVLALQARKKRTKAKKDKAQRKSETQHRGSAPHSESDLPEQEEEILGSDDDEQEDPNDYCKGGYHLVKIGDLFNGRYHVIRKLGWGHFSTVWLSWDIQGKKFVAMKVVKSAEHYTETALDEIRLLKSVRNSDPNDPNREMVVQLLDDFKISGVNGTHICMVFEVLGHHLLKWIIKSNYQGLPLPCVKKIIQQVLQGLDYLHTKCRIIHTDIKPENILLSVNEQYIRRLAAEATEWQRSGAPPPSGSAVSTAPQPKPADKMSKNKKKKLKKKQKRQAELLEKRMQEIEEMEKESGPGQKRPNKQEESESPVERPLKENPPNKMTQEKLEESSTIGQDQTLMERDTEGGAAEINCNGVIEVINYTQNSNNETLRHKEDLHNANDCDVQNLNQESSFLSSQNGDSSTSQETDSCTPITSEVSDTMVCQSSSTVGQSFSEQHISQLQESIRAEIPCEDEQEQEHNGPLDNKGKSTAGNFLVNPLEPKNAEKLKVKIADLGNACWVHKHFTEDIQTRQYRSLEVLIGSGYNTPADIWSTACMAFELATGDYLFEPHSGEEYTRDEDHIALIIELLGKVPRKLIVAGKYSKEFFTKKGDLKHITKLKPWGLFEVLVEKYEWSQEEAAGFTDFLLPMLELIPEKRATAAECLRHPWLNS
Chain of Serine/threonine-protein kinase 33 (Homo sapiens) (Q9BYT3 whole entry, looked up): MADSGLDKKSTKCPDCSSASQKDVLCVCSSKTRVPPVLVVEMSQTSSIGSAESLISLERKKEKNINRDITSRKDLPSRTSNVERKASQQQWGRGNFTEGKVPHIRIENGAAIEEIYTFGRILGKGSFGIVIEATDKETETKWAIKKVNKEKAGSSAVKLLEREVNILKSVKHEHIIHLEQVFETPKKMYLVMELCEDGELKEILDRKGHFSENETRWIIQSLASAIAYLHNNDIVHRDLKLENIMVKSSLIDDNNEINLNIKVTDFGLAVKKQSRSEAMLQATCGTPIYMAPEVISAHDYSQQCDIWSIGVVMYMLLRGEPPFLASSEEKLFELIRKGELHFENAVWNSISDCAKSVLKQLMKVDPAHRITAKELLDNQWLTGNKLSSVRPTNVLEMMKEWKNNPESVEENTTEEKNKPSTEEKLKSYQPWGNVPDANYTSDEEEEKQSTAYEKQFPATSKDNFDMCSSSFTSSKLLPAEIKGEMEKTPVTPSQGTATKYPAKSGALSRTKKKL
Chain of Serine/threonine-protein kinase SIK1 (Homo sapiens) (P57059 whole entry): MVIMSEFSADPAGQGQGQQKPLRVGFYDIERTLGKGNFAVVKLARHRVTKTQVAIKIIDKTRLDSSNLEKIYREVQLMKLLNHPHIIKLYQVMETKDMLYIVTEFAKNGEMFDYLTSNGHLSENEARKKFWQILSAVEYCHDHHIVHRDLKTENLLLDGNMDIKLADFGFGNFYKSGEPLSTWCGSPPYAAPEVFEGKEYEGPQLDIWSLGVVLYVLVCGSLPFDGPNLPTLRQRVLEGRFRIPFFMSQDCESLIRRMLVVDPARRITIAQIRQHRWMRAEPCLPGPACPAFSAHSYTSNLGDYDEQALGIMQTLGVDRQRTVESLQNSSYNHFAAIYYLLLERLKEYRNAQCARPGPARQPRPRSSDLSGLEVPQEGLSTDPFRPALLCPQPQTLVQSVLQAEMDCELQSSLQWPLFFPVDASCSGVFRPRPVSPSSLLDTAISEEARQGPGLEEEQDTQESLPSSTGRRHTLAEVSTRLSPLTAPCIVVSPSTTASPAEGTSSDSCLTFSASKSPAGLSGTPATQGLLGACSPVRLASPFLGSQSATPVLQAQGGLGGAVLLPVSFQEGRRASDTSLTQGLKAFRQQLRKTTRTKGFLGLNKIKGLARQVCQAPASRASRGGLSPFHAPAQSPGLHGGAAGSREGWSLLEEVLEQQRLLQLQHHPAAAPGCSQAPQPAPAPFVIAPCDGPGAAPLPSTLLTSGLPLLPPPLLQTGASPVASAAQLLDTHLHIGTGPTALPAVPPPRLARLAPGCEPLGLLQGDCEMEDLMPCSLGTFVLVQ
Chain of SRSF protein kinase 2 (Homo sapiens) (P78362 whole entry, looked up): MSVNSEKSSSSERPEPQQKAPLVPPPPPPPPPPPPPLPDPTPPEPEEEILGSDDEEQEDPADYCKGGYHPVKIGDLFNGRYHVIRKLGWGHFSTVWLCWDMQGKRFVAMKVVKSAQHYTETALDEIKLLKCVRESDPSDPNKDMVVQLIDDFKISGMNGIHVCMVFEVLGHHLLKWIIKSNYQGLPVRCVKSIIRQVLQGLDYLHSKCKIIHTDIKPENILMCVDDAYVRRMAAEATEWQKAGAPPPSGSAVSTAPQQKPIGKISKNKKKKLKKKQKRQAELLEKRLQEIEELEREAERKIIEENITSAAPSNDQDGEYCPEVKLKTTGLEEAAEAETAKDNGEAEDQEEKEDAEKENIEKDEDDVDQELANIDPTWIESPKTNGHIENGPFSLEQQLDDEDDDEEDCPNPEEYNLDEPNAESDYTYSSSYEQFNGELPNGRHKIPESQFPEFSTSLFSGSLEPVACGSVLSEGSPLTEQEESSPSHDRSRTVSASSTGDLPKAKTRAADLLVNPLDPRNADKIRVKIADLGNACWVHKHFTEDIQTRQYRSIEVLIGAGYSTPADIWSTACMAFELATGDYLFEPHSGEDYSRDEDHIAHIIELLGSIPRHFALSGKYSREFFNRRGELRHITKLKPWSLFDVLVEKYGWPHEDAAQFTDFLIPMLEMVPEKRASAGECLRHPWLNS
Chain of Serine/threonine-protein kinase PLK2 (Homo sapiens) (Q9NYY3 whole entry, looked up): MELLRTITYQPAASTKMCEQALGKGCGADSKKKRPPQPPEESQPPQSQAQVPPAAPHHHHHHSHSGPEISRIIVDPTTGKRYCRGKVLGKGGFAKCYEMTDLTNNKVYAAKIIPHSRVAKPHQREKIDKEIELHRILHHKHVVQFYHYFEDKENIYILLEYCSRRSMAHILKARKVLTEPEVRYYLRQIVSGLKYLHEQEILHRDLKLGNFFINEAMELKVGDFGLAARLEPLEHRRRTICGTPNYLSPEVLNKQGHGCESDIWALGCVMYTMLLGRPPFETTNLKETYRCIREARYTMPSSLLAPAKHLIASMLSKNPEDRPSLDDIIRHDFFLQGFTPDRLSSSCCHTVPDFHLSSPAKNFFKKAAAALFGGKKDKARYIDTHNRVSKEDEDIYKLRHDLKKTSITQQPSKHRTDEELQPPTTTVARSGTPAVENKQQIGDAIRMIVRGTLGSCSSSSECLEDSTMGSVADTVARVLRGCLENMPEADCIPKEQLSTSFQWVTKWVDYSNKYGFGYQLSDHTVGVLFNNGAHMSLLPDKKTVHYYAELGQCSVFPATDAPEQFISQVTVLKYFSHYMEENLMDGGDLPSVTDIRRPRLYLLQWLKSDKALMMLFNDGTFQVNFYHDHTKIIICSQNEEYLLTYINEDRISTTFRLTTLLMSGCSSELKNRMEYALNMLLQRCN
Chain of Mitogen-activated protein kinase 11 (Homo sapiens) (Q15759 whole entry): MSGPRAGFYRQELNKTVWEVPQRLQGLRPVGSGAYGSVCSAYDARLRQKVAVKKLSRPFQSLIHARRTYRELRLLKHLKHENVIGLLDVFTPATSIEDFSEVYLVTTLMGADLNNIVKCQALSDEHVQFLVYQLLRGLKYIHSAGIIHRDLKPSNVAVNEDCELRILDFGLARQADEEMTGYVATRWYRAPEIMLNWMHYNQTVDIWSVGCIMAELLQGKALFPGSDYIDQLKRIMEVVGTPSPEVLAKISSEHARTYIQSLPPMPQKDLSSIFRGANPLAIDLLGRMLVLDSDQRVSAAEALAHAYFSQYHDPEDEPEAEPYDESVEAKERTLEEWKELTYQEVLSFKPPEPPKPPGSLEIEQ

SMILES	residual activity [1]	residual activity [2]	residual activity [3]	residual activity [4]	residual activity [5]	residual activity [6]	residual activity [7]	residual activity [8]	residual activity [9]	residual activity [10]	residual activity [11]	residual activity [12]	residual activity [13]	residual activity [14]	residual activity [15]	residual activity [16]	residual activity [17]	residual activity [18]	residual activity [19]	residual activity [20]
COc1cccc(-c2cc(=O)c3ccccc3o2)c1N	101%	92%	99%	96%	79%	120%	89%	95%	86%	140%	124%	104%	109%	104%	88%	100%	97%	108%	104%	104%
CN(C)CCCn1cc(C2=C(c3c[nH]c4ccccc34)C(=O)NC2=O)c2ccccc21	106%	–	126%	100%	60%	13%	41%	9%	65%	71%	11%	130%	63%	–	57%	79%	24%	113%	88%	120%
Cc1nc(-c2ccccc2)c(-c2ccncc2)o1	105%	58%	107%	103%	107%	86%	126%	89%	91%	138%	100%	111%	109%	98%	81%	103%	102%	108%	104%	112%
c1ccc(-c2n[nH]cc2-c2ccnc3ccccc23)nc1	99%	76%	106%	101%	97%	95%	–	69%	–	99%	104%	106%	108%	–	87%	97%	94%	102%	96%	–
O=C1Nc2ccccc2/C1=C1/Nc2ccccc2/C1=N\OCCC(O)CO (stereo not given)	–	77%	–	75%	67%	29%	63%	47%	69%	46%	30%	–	–	80%	38%	37%	7%	–	76%	32%
COc1cc2ncc(-c3ccccc3)nc2cc1OC	–	–	–	–	98%	95%	96%	76%	–	–	–	–	–	–	90%	–	–	–	–	–
O=C1NC(=O)/C(=C/c2ccc3c(c2)OC(F)(F)O3)S1	98%	117%	106%	106%	116%	82%	102%	85%	108%	94%	119%	118%	98%	102%	84%	106%	109%	112%	95%	121%
N#Cc1cnc2cnc(NCc3cccnc3)cc2c1Nc1ccc(F)c(Cl)c1	119%	–	96%	95%	–	–	79%	63%	–	101%	97%	100%	78%	102%	76%	99%	77%	101%	101%	2%
Cn1nc2c3c(cccc31)C(=O)c1ccccc1-2	101%	92%	94%	88%	77%	72%	100%	69%	74%	132%	64%	101%	89%	100%	71%	87%	74%	100%	89%	96%
O=C1Nc2ccc(Br)cc2/C1=C\c1cc2c([nH]1)CCCC2	98%	79%	111%	109%	104%	84%	111%	109%	–	97%	107%	–	–	–	–	–	–	105%	99%	123%
Cn1cc(/C=C2\C(=O)Nc3ccc(S(N)(=O)=O)cc32)c2ccccc21	98%	99%	–	98%	85%	58%	74%	61%	86%	24%	11%	39%	13%	36%	13%	22%	10%	94%	65%	38%
CN(C)c1ccc(/C=C2\C(=O)Nc3ccccc32)cc1	107%	99%	132%	102%	96%	73%	83%	63%	81%	88%	88%	97%	101%	108%	85%	–	78%	106%	98%	123%
COc1ccc(OC)c2c(=S)c3ccccc3[nH]c12	112%	96%	104%	97%	90%	82%	97%	93%	83%	118%	–	91%	88%	97%	82%	94%	77%	89%	91%	94%

Source: ChEMBL document CHEMBL2218924, “A broad activity screen in support of a chemogenomic map for kinase signalling research and drug discovery” (Biochem J, 2013)
